According to PubChem BioAssay (NCI):
This is part of a sample that, as a whole, favours compounds with a hit. Of some 79,000 tested, about 15% had one in any assay. Calls of active or inactive are those of the source. Rule as the data show it: active = growth inhibition above about 70%; inactive = the rest.

Tests used:
[1] = NCI Yeast Anticancer Drug Screen. Data for the rad52 strain (AID 147);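 also: 0% = growth of vehicle-treated control cultures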; details: S. cerevisiae rad52 mutant growth inhibition, active compounds read high
Procedure, shortened: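 Screen used a yeast mutant impaired in DNA repair. After compound exposure, growth was measured. Values reflect inhibition compared with vehicle-treated cells.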

[2] = NCI Yeast Anticancer Drug Screen. Data for the wt1 strain (AID 149);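 also: 0% = growth of vehicle-treated wt1 cultures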; details: S. cerevisiae wt1 strain (SPY 50644) growth inhibition, active compounds read high
Procedure, shortened: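 Yeast wt1 strain exposed to compounds; growth inhibition measured relative to vehicle-treated controls.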

[3] = NCI Yeast Anticancer Drug Screen. Data for the rad50EPP+ strain (AID 151);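 also: 0% = growth of vehicle-treated control cultures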; details: S. cerevisiae rad50 mutant strain, active compounds read high
Procedure, shortened: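 Exposing the rad50EPP+ strain to each compound, growth was compared with vehicle-only cultures to give inhibition.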

[4] = NCI Yeast Anticancer Drug Screen. Data for the mgt1 strain (AID 153); details: S. cerevisiae mgt1 mutant growth inhibition, active compounds read high
Procedure, shortened: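 Genetically defined yeast (mgt1) treated with compound; inhibition of growth expressed against vehicle-treated controls.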

[5] = NCI Yeast Anticancer Drug Screen. Data for the rad50 strain (AID 155);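 also: 0% = growth of vehicle-only cultures of the same strain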; details: S. cerevisiae rad50 strain growth inhibition, active compounds read high
Procedure, shortened: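 Yeast carrying a defined DNA repair defect were exposed to test compounds, and growth was compared with vehicle-treated controls to give percent inhibition.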

[6] = NCI Yeast Anticancer Drug Screen. Data for the mec2-1 strain (AID 157); details: S. cerevisiae mec2-1 strain, active compounds read high
Procedure, shortened: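 Readout is yeast growth inhibition, normalised to vehicle-treated controls, in the mec2-1 strain exposed to compound.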

[7] = NCI Yeast Anticancer Drug Screen. Data for the rad14 strain (AID 159);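 also: 0% = growth of vehicle-treated control cultures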; details: S. cerevisiae rad14 strain growth inhibition, active compounds read high
Procedure, shortened: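 Yeast cells carrying a defined DNA-repair defect were exposed to compounds, and growth inhibition was calculated relative to vehicle-treated control cultures.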

[8] = NCI Yeast Anticancer Drug Screen. Data for the sgs1 mgt1 strain (AID 161);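 also: 0% = growth of cultures given vehicle only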; details: S. cerevisiae sgs1 mgt1 strain, active compounds read high
Procedure, shortened: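 Yeast cells carrying a defined DNA-repair defect were exposed to test compounds. Growth inhibition was measured relative to vehicle-treated controls.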

[9] = NCI Yeast Anticancer Drug Screen. Data for the CLN2oe strain (AID 163);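 also: 0% = growth of vehicle-only control cultures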; details: S. cerevisiae CLN2oe strain, active compounds read high
Procedure, shortened: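 Values reflect how much compound exposure reduced yeast growth, referenced to vehicle-exposed cells. Assay organism is a strain with a defined genetic change affecting cell-cycle control.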

[10] = NCI Yeast Anticancer Drug Screen. Data for the cln2 rad14 strain (AID 165);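 also: 0% = growth equal to vehicle treated cultures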; details: S. cerevisiae cln2 rad14 strain, active compounds read high
Procedure, shortened: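 Relative to vehicle controls, growth inhibition of compound-treated cln2 rad14 yeast was recorded.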

[11] = NCI Yeast Anticancer Drug Screen. Data for the bub3 strain (AID 167); details: S. cerevisiae bub3 mutant strain, active compounds read high
Procedure, shortened: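 Compounds were applied to a genetically altered yeast strain carrying a cell-cycle control defect. Growth inhibition was scored against vehicle-treated controls.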

[12] = NCI Yeast Anticancer Drug Screen. Data for the wt2 strain (AID 169);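 also: 0% = growth of vehicle-treated yeast cultures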; details: S. cerevisiae wt2 strain growth inhibition, active compounds read high
Procedure, shortened: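 Values express reduction in yeast growth under compound treatment, referenced to vehicle-treated cells.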

[13] = NCI Yeast Anticancer Drug Screen. Data for the mlh1 strain (AID 171);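 also: 0% = growth of vehicle-treated control cultures of the same strain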; details: S. cerevisiae mlh1 strain growth inhibition, active compounds read high
Procedure, shortened: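 Steps: expose the defined-mutant yeast strain to compound; expose a parallel culture to vehicle; measure growth; express compound effect as inhibition relative to the vehicle culture.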

[14] = NCI Yeast Anticancer Drug Screen. Data for the sgs1 strain (AID 173);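 also: 0% = growth of vehicle-only control cultures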; details: S. cerevisiae sgs1 mutant, active compounds read high
Procedure, shortened: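 Treat defined-mutant yeast with compound; measure growth; calculate inhibition relative to vehicle-treated cells.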

[15] = NCI Yeast Anticancer Drug Screen. Data for the mlh1 rad18 strain (AID 175); details: S. cerevisiae mlh1 rad18 strain growth inhibition, active compounds read high
Procedure, shortened: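 Test agents were incubated with a yeast strain of defined genotype (DNA damage repair defect). Inhibition of growth was derived by comparison with vehicle-exposed cultures.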

[16] = NCI Yeast Anticancer Drug Screen. Data for the rad18 strain (AID 177); details: S. cerevisiae rad18 mutant growth inhibition, active compounds read high
Procedure, shortened: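 A genetically defined yeast mutant impaired in DNA damage repair was treated with test compounds, then its growth was measured against cultures receiving vehicle alone.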

[17] = at 5.0 µM (retest, dose inferred, filed as 0.5)
[18] = at 50.0 µM (retest, dose inferred, filed as 5.0)

Measured: growth inhibition

CC1CC[C@]2(C(=O)O)CCC3(C)C(=CC(=O)C4[C@@]5(C)CCC(=O)C(C)(C)C5CC[C@]43C)[C@@H]2[C@H]1C (stereo partly specified)
active: [1]; at 11.0 µM 91% | [1]; at 33.0 µM 98% | [1]; at 100.0 µM 97% | [2]; at 11.0 µM 93% | [2]; at 33.0 µM 98% | [2]; at 100.0 µM 97% | [4]; at 11.0 µM 88% | [4]; at 33.0 µM 97% | [4]; at 100.0 µM 97% | [5]; at 11.0 µM 92% | [5]; at 33.0 µM 98% | [5]; [18] 97% | [5]; at 50.0 µM 90.8% | [5]; at 100.0 µM 97% | [6]; at 11.0 µM 88% | [6]; at 33.0 µM 95% | [6]; [18] 97% | [6]; at 50.0 µM 91.5% | [6]; at 100.0 µM 95% | [7]; at 11.0 µM 77% | [7]; at 33.0 µM 95% | [7]; at 100.0 µM 96% | [8]; [18] 96% | [8]; at 50.0 µM 89.8% | [9]; at 11.0 µM 92% | [9]; at 33.0 µM 97% | [9]; at 100.0 µM 97% | [10]; [18] 98% | [10]; at 50.0 µM 90.7% | [11]; at 11.0 µM 88% | [11]; at 33.0 µM 96% | [11]; [18] 97% | [11]; at 50.0 µM 91.7% | [11]; at 100.0 µM 96% | [12]; at 11.0 µM 88% | [12]; at 33.0 µM 98% | [12]; at 100.0 µM 97% | [13]; at 11.0 µM 83% | [13]; at 33.0 µM 96% | [13]; at 100.0 µM 96% | [14]; at 11.0 µM 91% | [14]; at 33.0 µM 98% | [14]; at 100.0 µM 97% | [15]; [18] 97% | [15]; at 50.0 µM 90.7% | [16]; at 11.0 µM 93% | [16]; at 33.0 µM 97% | [16]; at 100.0 µM 97%
inactive: [1]; at 1.2 µM 29% | [1]; at 3.7 µM 43% | [2]; at 1.2 µM 9% | [2]; at 3.7 µM 20% | [3]; at 1.2 µM 9% | [3]; at 3.7 µM 21% | [3]; at 11.0 µM 28% | [3]; at 33.0 µM 18% | [3]; at 100.0 µM 30% | [4]; at 1.2 µM 4% | [4]; at 3.7 µM 9% | [5]; at 1.2 µM 20% | [5]; at 3.7 µM 46% | [5]; [17] 4% | [6]; at 1.2 µM -2% | [6]; at 3.7 µM 38% | [6]; [17] 26% | [7]; at 1.2 µM -19% | [7]; at 3.7 µM -13% | [8]; [17] 7% | [9]; at 1.2 µM 1% | [9]; at 3.7 µM 37% | [10]; [17] 65% | [11]; at 1.2 µM 12% | [11]; at 3.7 µM 29% | [11]; [17] 58% | [12]; at 1.2 µM 12% | [12]; at 3.7 µM 13% | [13]; at 1.2 µM 14% | [13]; at 3.7 µM 14% | [14]; at 1.2 µM 29% | [14]; at 3.7 µM 30% | [15]; [17] 35% | [16]; at 1.2 µM 15% | [16]; at 3.7 µM 34%

CN(C)c1nc(=Nc2cccc(Cl)c2)ss1
inactive: [1]; at 1.2 µM 7% | [1]; at 3.7 µM 34% | [2]; at 1.2 µM 7% | [2]; at 3.7 µM 20% | [2]; at 11.0 µM 63% | [3]; at 1.2 µM 9% | [3]; at 3.7 µM 42% | [4]; at 1.2 µM 9% | [4]; at 3.7 µM 47% | [5]; at 1.2 µM 5% | [5]; at 3.7 µM 32% | [6]; at 1.2 µM 11% | [6]; at 3.7 µM 28% | [6]; [17] 56% | [7]; at 1.2 µM 6% | [7]; at 3.7 µM 30% | [9]; at 1.2 µM -5% | [9]; at 3.7 µM 11% | [10]; [17] 17% | [11]; at 1.2 µM 1% | [11]; at 3.7 µM 28% | [11]; [17] 69% | [12]; at 1.2 µM 9% | [12]; at 3.7 µM 32% | [13]; at 1.2 µM 11% | [13]; at 3.7 µM 50% | [14]; at 1.2 µM 15% | [14]; at 3.7 µM 52% | [16]; at 1.2 µM 12% | [16]; at 3.7 µM 48%
active: [1]; at 11.0 µM 89% | [1]; at 33.0 µM 99% | [1]; at 100.0 µM 99% | [2]; at 33.0 µM 99% | [2]; at 100.0 µM 99% | [3]; at 11.0 µM 92% | [3]; at 33.0 µM 99% | [3]; at 100.0 µM 99% | [4]; at 11.0 µM 98% | [4]; at 33.0 µM 99% | [4]; at 100.0 µM 99% | [5]; [17] 75% | [5]; at 11.0 µM 89% | [5]; at 33.0 µM 99% | [5]; [18] 99% | [5]; at 50.0 µM 99.5% | [5]; at 100.0 µM 99% | [6]; at 11.0 µM 96% | [6]; at 33.0 µM 100% | [6]; [18] 99% | [6]; at 50.0 µM 99.7% | [6]; at 100.0 µM 100% | [7]; at 11.0 µM 97% | [7]; at 33.0 µM 99% | [7]; at 100.0 µM 99% | [8]; [17] 90% | [8]; [18] 99% | [8]; at 50.0 µM 99.7% | [9]; at 11.0 µM 71% | [9]; at 33.0 µM 99% | [9]; at 100.0 µM 99% | [10]; [18] 99% | [10]; at 50.0 µM 99.4% | [11]; at 11.0 µM 98% | [11]; at 33.0 µM 99% | [11]; [18] 98% | [11]; at 50.0 µM 98.3% | [11]; at 100.0 µM 99% | [12]; at 11.0 µM 90% | [12]; at 33.0 µM 99% | [12]; at 100.0 µM 99% | [13]; at 11.0 µM 96% | [13]; at 33.0 µM 99% | [13]; at 100.0 µM 99% | [14]; at 11.0 µM 95% | [14]; at 33.0 µM 99% | [14]; at 100.0 µM 99% | [15]; [17] 89% | [15]; [18] 99% | [15]; at 50.0 µM 99.5% | [16]; at 11.0 µM 97% | [16]; at 33.0 µM 99% | [16]; at 100.0 µM 99%

CC1=C(C(=O)NCc2ccccc2)C(c2ccccc2)C(C(=O)NCc2ccccc2)=C(C)N1
active: [1]; at 100.0 µM 85% | [2]; at 100.0 µM 89% | [4]; at 100.0 µM 97% | [5]; [18] 75% | [5]; at 50.0 µM 75.5% | [5]; at 100.0 µM 91%
inactive: [1]; at 1.2 µM -3% | [1]; at 3.7 µM -4% | [1]; at 11.0 µM -4% | [1]; at 33.0 µM -20% | [2]; at 1.2 µM 0% | [2]; at 3.7 µM -1% | [2]; at 11.0 µM -4% | [2]; at 33.0 µM 4% | [3]; at 1.2 µM -3% | [3]; at 3.7 µM -1% | [3]; at 11.0 µM 3% | [3]; at 33.0 µM 3% | [3]; at 100.0 µM 0% | [4]; at 1.2 µM -2% | [4]; at 3.7 µM -2% | [4]; at 11.0 µM -3% | [4]; at 33.0 µM 6% | [5]; at 1.2 µM -14% | [5]; at 3.7 µM 21% | [5]; [17] 2% | [5]; at 11.0 µM 22% | [5]; at 33.0 µM 36% | [6]; at 1.2 µM -1% | [6]; at 3.7 µM -4%
